HT1080 IDH1KD tx: toxicity to HT-1080 IDH1 knockdown cells (counter line); HT-1080 IDH1 knockdown viability, ATP luminescence, 48 h; Potency, µM (highest dose often 46.1 µM), inactives show at the highest dose activity, negative = toxicity, hits mostly cytotoxic; 360,000 compounds, 2% hits;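 note: 0% = DMSO wells and -100% = cell-free medium wells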
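After a 2 h attachment period, IDH1KD HT-1080 cells took pin-transferred compound for 48 h at 37 °C; ATP-based luminescence after 10 min room-temperature reagent incubation reported viability.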
HepG2 tox: HepG2 cytotoxicity, counter-screen for TGF-b inhibitors; HepG2 CAGA-GFP viability, ATP luminescence, 18 h; Potency, µM (highest dose often 46.1 µM), without a hit: at the highest dose activity change, negative = cytotoxicity, hits mostly cytotoxic; 410,000 compounds, 0.76% hits; AID 588856
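CellTiter-Glo luminescence gave cytotoxicity after 18 hours at 37 degrees C. The cells were HepG2 CAGA-GFP in 1% FBS DMEM, stimulated with 500 pg/mL TGF-beta after compound addition. %Activity was normalised to no-cell wells (complete cell-killing) and DMSO (no toxicity), and curves were fitted and classified.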
KB-3-1 tox: kills parental KB-3-1 adenocarcinoma cells. KB-3-1 viability, CellTiter-Glo ATP luminescence, 72 h. Potency, µM (highest dose often 46.1 µM), most hits filed as cytotoxic. AID 1347075. 400,000 compounds, 1.4% hits; note: % is set by controls: 0 for no effect and ±100 for the full control effect; nearly all actives have a fitted effect of over 60% in size
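Cytotoxicity in the drug-sensitive parental line KB-3-1 was scored as loss of CellTiter-Glo luminescence following 72 h incubation with compound. Values come from curve fitting of normalized concentration-response data.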
HT1080NT lethal: kills 2HG-producing HT-1080-NT fibrosarcoma cells; HT-1080-NT fibrosarcoma viability, CellTiter-Glo ATP luminescence, 48 h; Potency, µM (doses to about 46.1 µM), inactives show top-dose activity, negative = less viability, usual class: cytotoxic; 360,000 compounds, 1.6% hits; AID 686970;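 note: NT is the 2HG producing partner of a matched IDH1 knockdown line; 0% = DMSO-treated cells and -100% = media-only wells without cells; nearly all actives have a fitted effect of over 55% in size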
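750 cells/well, RPMI + 5% FBS; 2 h settle, compound pin-transfer, 48 h at 37 degrees C. CellTiter-Glo 10 min RT, luminescence. Normalized to DMSO and media-only wells.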
KB-V1 cytotox: KB-V1 MDR subline cytotoxicity | KB-V1 MDR cells viability, CellTiter-Glo, 72 h | Potency, µM (highest dose often 46.1 µM), hits mostly cytotoxic | 400,000 compounds, 3.4% hits; note: % is set by controls: 0 for no effect and ±100 for the full control effect; nearly all actives have a fitted effect of over 60% in size
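Cytotoxicity toward P-gp-expressing KB-V1 cells was determined as loss of CellTiter-Glo luminescence after 72 h at 37 degrees C. Compounds were tested in quantitative HTS format across a concentration range, with curves fitted to normalized data.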
TGFb SMAD3 inh: blocks TGF-b signaling | 410,000 compounds, 1.2% hits | Potency, µM (series often up to 46.1 µM), for the others: at the top dose activity, negative = inhibition, most hits filed as inhibitors | HepG2 CAGA-GFP TGF-b/SMAD3 reporter, GFP fluorescence, 18 h; TGF-beta stimulated, 500 pg/mL final | AID 588855; note: % is set by controls: 0 for no effect and ±100 for the full control effect; nearly all actives have a fitted effect of over 65% in size
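TGF-beta reporter screen: HEPG2 CAGA-GFP, 1% FBS, 500 pg/mL TGF-beta final, 18 h; per-cell GFP summed per well; curves fitted and categorized by class.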
The depositor's hits bear a star; i = inactive; ? = inconclusive; / = no result shown; ! = not confirmed by another sample; [ ] = dose if it differs, or a comment. Rows were chosen to be rich in hits. Some 6.6% of all compounds tested hit in one or more screens of this group. Calls come from the whole dose curve; as a rule, active = well fitted curve in the direction sought with a large enough effect; inconclusive = small, poorly fitted or top-dose-only effect, or another doubt; inactive = no such curve, though single readings can be large; an effect the other way counts as inactive or inconclusive. Potency is the fitted concentration of half-maximal effect.

SMILES	HT1080 IDH1KD tx	HepG2 tox	KB-3-1 tox	HT1080NT lethal	KB-V1 cytotox	TGFb SMAD3 inh
COc1ccc(-c2cc(C(F)(F)F)n3nc(C(=O)O)c(Cl)c3n2)cc1OC	/	3.1%	/	/	/	13.5%
COC(=O)c1ccccc1NC(=O)CN1CCC(n2nnc3cc(C(F)(F)F)ccc32)CC1	-2.5%	-22.6%	?	-3.0%	4.11µM*	0.2%
COc1cc(NC(=O)c2c(C)oc3ncnc(N4CCCCC4)c23)cc(OC)c1	/	-30.2%	/	/	/	?
Cc1ccc(Nc2nc(Nc3ccc(C)cc3)nc(SC3=NCCS3)n2)cc1	?	-26.2%	i	10µM*	i	?
Cc1cc(NC(=O)CSc2nc3c(sc4ccccc43)c(=O)n2CCCN2CCOCC2)n[nH]1	-28.6%	-51.4%	13µM*	-12.1%	i	-16.1%
COc1cc(-c2cc3nc(NCCc4ccncc4)ccn3n2)cc(OC)c1OC	-21.5%	-4.0%	i	-1.6%	i	34.4%
CCSc1ccc(-c2cc(NC=O)c3ncc(-c4cccc(C(=O)NCCN(C)C)c4)n3c2)cc1	?	-91.2%	?	18.4µM*	i	?
CC(C)(C)CC(C)(C)N=C1Nc2ccccc2NC12C[C@H]1CCC(=O)N3CC[C@@H](C2)[C@@H]13 (some centres undefined)	4.7%	-45.6%	?	4.2%	?	?
CCc1ccc(/C=C2/Sc3ccccc3N(CC(=O)NCCCN3CCOCC3)C2=O)cc1	-0.4%	17.8µM*	i	7.5%	i	?
COc1cc2nc(=S)n3[nH]c(COc4ccccc4C)nc3c2cc1OC	-4.7%	-0.9%	?	6.1%	0.92µM*	-28.1%
COc1cc(/C=N/Nc2ncc(C(F)(F)F)cc2Cl)cc(OC)c1O	-0.1%	-7.1%	?	3.2%	20.6µM*	0.0%
COc1ccc2cc(C3CC(c4cccs4)=NN3C(C)=O)c(Cl)nc2c1 (centres undefined)	12.9%	2.1%	i	8.6%	i	4.5%
Nc1ncnc2c1nc(Sc1ccc(Cl)cc1)n2[C@H]1OC2COP(=O)(O)O[C@H]2[C@@H]1O (some centres undefined)	-0.1%	/	/	-10.8%	/	/
CCCCC(=O)NC(c1ccc(Cl)cc1)c1ccc2cccnc2c1O (centres undefined)	?	-60.1%	i	?	?	?
CC(C)(C)CC(C)(C)N=C1Nc2cc(Cl)c(Cl)cc2N[C@]12C[C@H]1CCCC(=O)N3CC[C@@H](C2)[C@@H]13	/	-44.0%	i	/	i	7.08µM*
COc1cccc(NC(=O)Nc2cc(Cl)ccc2C)c1	-5.4%	-3.9%	i	-11.5%	?	-13.0%
O=C1c2ccccc2C(=O)c2c(/C=C/N3CCCCC3)ccnc21	23.1µM*	3.55µM*	7.31µM*	-20.2%	2.31µM*	?
COC(=O)N1C(=O)[C@](Cc2ccccc2)(c2ccccc2)N1C(=O)OC	-1.9%	-88.6%	i	0.2%	?	?
COc1ccc(Cl)cc1CC1(C)C(=O)Nc2ccc(-c3ccccc3OC)cc21 (centres undefined)	?	-94.0%	?	?	i	?
Cc1c(O)cnc2nn(-c3ccccc3)c(=N)n12	5.5%	5.9%	i	13.8%	i	-7.6%
CC(=O)Cc1nsc(NC(=O)c2ccc(-c3cc(C(F)(F)F)ccc3Cl)o2)n1	11.2µM*	-16.7%	i	11.2µM*	i	-8.1%
Cc1[nH]c2ccccc2c1C(=O)CSC(=S)N1CCCCC1	-13.5%	-18.9%	i	1.0%	13µM*	-0.3%
O=C(/C=C/c1cccs1)NC(=S)NNC(=O)c1ccccc1O	?	-20.2%	2.59µM*	-19.4%	i	-18.0%
CC(O)/C=C/c1ccc2ccccc2n1 (centres undefined)	11.2µM*	-45.0%	?	?	?	1.9%
CCOC(=S)SCC(=O)Nc1nc(-c2ccccc2)cs1	?	-10.5%	6.51µM*	?	?	?
SMILES	HT1080 IDH1KD tx	HepG2 tox	KB-3-1 tox	HT1080NT lethal	KB-V1 cytotox	TGFb SMAD3 inh
C=CCNc1nnc(Cc2ccc(C(C)C)cc2)c(=O)[nH]1	-23.1%	-17.5%	14.6µM*	-5.3%	i	-18.3%
CC1(Cc2ccc(Cl)cc2)C(=O)Nc2ccc(S(=O)(=O)NC3CCCCC3)cc21 (centres undefined)	?	-64.5%	?	?	?	?
O=C(CC1CCCC1)N1CCN(S(=O)(=O)c2cccc(F)c2)CC1	-3.4%	1.3%	i	-0.4%	i	8.1%
COc1cc(OC)c(C2=NOC(C(=O)NCc3cccs3)C2)cc1Cl (centres undefined)	4.61µM*	14.6%	i	4.11µM*	7.31µM*	-7.1%
COC(=O)c1ccccc1NC(=O)c1ccc(CN2CC(=O)N3CCCCC3C2=O)cc1 (centres undefined)	/	-6.5%	/	/	/	-4.0%
Cc1cccc(/C=N/NC(=O)c2cc(C3CC3)nc3ccccc23)n1	0.7%	1.3%	i	0.5%	i	-13.0%
N#CC1=C(N)C(C#N)(C#N)C(c2ccc[nH]2)C2CCCC=C12 (centres undefined)	?	-23.1%	i	-23.8%	?	-9.3%
CCOc1ccc(NC(=O)CCc2c(C)nc3cc(-c4ccccc4OC)nn3c2C)cc1	/	-4.1%	i	/	i	-27.1%
CC1(C)CC(=O)c2cc(C(=O)O)c(=O)n(-c3ccccc3)c2C1	1.5%	-20.5%	i	8.0%	i	-10.2%
O=C(Nc1cccc(Cl)c1)c1ccc2c(c1)OCCO2	-8.6%	-18.9%	i	-0.5%	i	14.2%
CC(O)CNCCCOc1ccc(Cl)cc1C(C)(C)C (centres undefined)	?	-99.1%	?	18.4µM*	20.6µM*	?
CCCCC(=NCCc1c(C)[nH]c2ccc(OC)cc12)C1=C(O)CC(c2ccccc2)CC1=O (centres undefined)	2.31µM*	5.4%	3.66µM*	?	5.8µM*	?
O=C(Nc1ccc(Oc2ccccc2)cc1)c1csc([C@@H]2O[C@H](CO)[C@@H](O)[C@H]2O)n1	7.31µM*	4.1%	i	?	?	2.8%
COC(=O)c1ccc(NC(=O)CSc2cn(CC(=O)N3CCCCC3)c3ccccc23)cc1	/	-17.6%	/	/	/	5.62µM*
Cc1ccccc1NS(=O)(=O)c1cccc(-c2nnc(-c3ccccc3)o2)c1	1.4%	-26.7%	i	18.7%	i	?
CCOC(=O)c1cccc(NS(=O)(=O)c2ccc3[nH]c4c(c3c2)CCCC4)c1	/	-53.5%	i	/	i	14.1µM*
Cc1onc(-c2ccccc2Cl)c1C(=O)OCC(=O)Nc1cccc(S(=O)(=O)N(C)C)c1	-2.1%	-19.4%	?	?	8.2µM*	-36.0%
Cn1c(-c2ccc(Br)o2)nc2ccccc21	18.4µM*	-63.7%	25.9µM*!	11.6µM*	?	?

Screening results (PubChem BioAssay)
